# High-throughput results as filed in PubChem BioAssay.
# A selection: hits, their analogues and other compounds. The true share with any hit is near 3.4%.
# TEAD-YAP block = TEAD-YAP interaction inhibition. HEK-TIYL cells, TEAD-Gal4/YAP UAS-luciferase luminescence. inhibition, % at 9.12 µM. actives 1.4% (n = 640,000). AID 1259422; in the data active = inhibition above about 32%;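 note: 0% = median of test compound wells and 100% = reference inhibitor wells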
# FBW7 act = human FBW7 E3 ligase activation, primary screen. AID 1259310. AlphaScreen FBW7–phospho-cyclin E peptide binding, activator screen. actives 0.13% (n = 650,000). normalized activity (activation), % at 26.1 µM; in the data active = normalized activity above about 1.9%;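 note: purified mutant Fbw7 with reduced substrate affinity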
# MITF inh = blocks human microphthalmia-associated transcription factor; O75030; inhibition, % at 2.6 µM; actives 0.91% (n = 650,000); AlphaScreen MITF homodimerization, bead proximity signal; in the data active = inhibition above about 50%;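 note: 0% = vehicle wells with protein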
# GPR151 activ = activators of human GPR151; PathHunter beta-arrestin GPR151 cells, luminescence; activation, % at 11.2 µM; actives 1% (n = 650,000); in the data active = activation above about 4.9%;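 note: 0% = median of compound wells and 100% = cells with positive control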
# Target sequence (Q8TDV0 whole entry, looked up): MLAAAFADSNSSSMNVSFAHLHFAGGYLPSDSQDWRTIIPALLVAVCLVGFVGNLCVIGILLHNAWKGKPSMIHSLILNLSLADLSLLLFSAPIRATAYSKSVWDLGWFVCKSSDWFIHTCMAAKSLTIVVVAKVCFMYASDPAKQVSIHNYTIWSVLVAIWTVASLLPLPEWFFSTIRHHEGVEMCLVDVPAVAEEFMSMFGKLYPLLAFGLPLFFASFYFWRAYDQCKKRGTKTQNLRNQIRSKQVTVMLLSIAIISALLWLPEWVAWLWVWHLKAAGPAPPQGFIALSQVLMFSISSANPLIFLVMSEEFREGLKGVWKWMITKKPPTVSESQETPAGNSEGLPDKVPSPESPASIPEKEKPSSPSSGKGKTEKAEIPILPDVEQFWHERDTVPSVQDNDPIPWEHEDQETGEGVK
# * hit, by the source's call; . = not tested or not shown.
SMILES,TEAD-YAP block,FBW7 act,MITF inh,GPR151 activ
COc1ccc(Nc2cc(C)nc(-n3nc(C)cc3C)n2)cc1OC,69.2*,0.3,4.5,-1.1
O=C(NCc1nnc(SCc2ccccc2)o1)c1ccc(F)cc1,58.3*,0.1,7.1,-1.2
CCOC(=O)c1c(C)oc2ccc(N(C(=O)c3ccc([N+](=O)[O-])cc3)S(=O)(=O)c3ccc(CC)cc3)cc12,-1.0,0.0,5.8,1.6
CC(=O)NCCc1nc2cc(NC(=O)Cn3nc(C)c4ccccc4c3=O)ccc2n1C,3.8,0.2,-0.7,-0.5
COc1cc2c(cc1O)CCC1C2CC[C@@]2(C)C1CC[C@@H]2O (stereo partly drawn),.,0.1,11.6,-0.3
CC12CNCC(C)(CN(Cc3ccccc3)C1)C2=O,6.2,-0.2,0.8,-0.5
COc1ccc2cc3c(N)nn(C(=O)Cc4ccccc4OC)c3nc2c1,33.2*,0.1,20.8,-0.7
CN1CCCN(Cc2ccccc2F)CC1,-0.5,-0.2,11.5,0.5
O=c1c(Cl)c(Cl)cnn1Cc1ccccc1Cl,33.4*,0.6,12.7,0.6
COc1ccc(-c2nnc3ccc(SCC(=O)NCCc4ccccc4)nn23)cc1,-4.0,-0.1,-8.1,-0.5
CC(C(=O)OCc1ccc(F)cc1)N1C(=O)C(=O)c2cc(Br)ccc21 (stereo not drawn),-0.3,0.1,53.4*,1.3
O=c1c(Cl)c(Cl)cnn1-c1ccc(Cl)cc1,82.3*,1.1,11.1,-1.5
CCOc1ccc(C(=O)n2nc(N)c3cc4cc(OC)ccc4nc32)cc1,38.2*,-0.2,14.7,1.8
Cc1ccc(C(C)C)c(OCCNC(=O)c2ccccc2Cl)c1,-14.8,0.1,-2.1,2.7
COc1ccc(C(Nc2ccccn2)c2ccc3cccnc3c2O)cc1OC (stereo not drawn),70.2*,-1.2,36.8,0.6
CCCCN(CC)S(=O)(=O)c1ccc(F)c(C(=O)Nc2cccc(C)c2C)c1,5.9,0.0,-5.2,1.6
CCOC(=O)N1CC=C2C(C#N)=C(N)C(C#N)(C#N)C(C)C2C1 (stereo not drawn),67.6*,0.0,9.3,0.6
O=C(Nc1cnn(-c2ccc(C(=O)N3CCCC(O)C3)cc2)c1)c1ccoc1 (stereo not drawn),-13.1,1.0,7.9,-0.3
NC(=O)c1ccsc1NC(=O)c1ccc2c(c1)CCCC2,58.3*,-0.1,6.0,-9.7
CCOC(=O)N1CCc2c(sc(NC(=O)CCOc3ccccc3)c2C#N)C1,38.3*,0.0,-2.3,-0.6
Nc1nc2ccccc2n1C(=O)c1ccc(Cl)cc1,70.7*,-0.5,0.6,-7.6
Cc1c(C(=O)NCc2cccnc2)sc2ncn(CC(=O)Nc3ccc(C(C)C)cc3)c(=O)c12,5.9,0.6,12.1,-1.5
CC1CCCN(c2nc3c(c(=O)[nH]2)CN(Cc2ccccc2)CC3)C1 (stereo not drawn),-6.7,0.0,-3.7,0.0
Cc1cnc(NC(=O)CSc2nc3ccccc3[nH]2)s1,2.9,-0.2,7.0,0.8
CCc1ccc2nc3sc(C(=O)Nc4nc(C)cs4)c(N)c3cc2c1,-5.0,-0.1,-14.5,0.7
SMILES,TEAD-YAP block,FBW7 act,MITF inh,GPR151 activ
Cc1cc(C)n2nc(C(=O)NC3(c4ccc(F)cc4)CCCC3)cc2n1,-5.0,-0.2,6.0,0.4
COc1ccc(Nc2nc(-c3c(C)nc4ncccn34)cs2)cc1,58.1*,-0.1,11.2,-0.4
COCCCNC(=O)/C(C#N)=C/c1cc(C)n(-c2sc3c(c2C#N)CCCC3)c1C,58.7*,-0.3,-7.3,0.2
O=C(NCCc1ccccc1)c1ccccc1NC(=O)C1COc2ccccc2O1 (stereo not drawn),-40.4,0.3,12.3,-0.8
COC(=O)c1c(N)oc2c(-c3cccc(C(F)(F)F)c3)c3c(C(=O)OC)c(N)oc3cc12,0.8,0.0,-10.1,0.9
CCOC(=O)Nc1ccncc1,4.4,0.1,17.1,-0.1
COc1ccc(-c2nc(NCc3nc4ccccc4[nH]3)c3ncn(C(C)C)c3n2)cn1,47.7*,0.3,11.4,2.1
Cc1ccc(CNC2CCN(Cc3ccccc3)CC2)o1,1.1,-0.1,22.9,0.0
CC(Oc1ccc(Cl)cc1)C(=O)NNCc1ccccc1O (stereo not drawn),7.5,-0.1,6.4,-2.2
CCOc1cccc(/C=N/NC(=O)c2ccccc2O)c1O,88.0*,-1.0,41.0,-7.6
Cc1ccc(C)c(-c2nc3cc(N)ccc3o2)c1,36.8*,0.3,6.0,-0.2
Cc1ccc(C(=O)Nc2ccccn2)cc1C,43.8*,0.3,18.2,-9.7
COC(=O)c1sccc1NC(=O)Cn1c(-c2nonc2N)nc2ccccc21,49.6*,-0.2,-7.7,0.7
C=CCN1C(=O)/C(=C\c2ccc(-c3cccc(C(=O)O)c3)o2)C(=O)NC1=S,0.0,-0.5,63.6*,0.7
CC(C)n1cnc2c(Nc3ccc(N4CCOCC4)cc3)nc(Nc3nc4ccccc4n3C)nc21,33.0*,0.0,-3.2,-0.3
COc1ccc(Nc2nc(N3CCCC3)c3ccccc3n2)cc1,37.2*,-0.2,-2.7,0.7
CC(=O)Nc1nc(-c2cc(Cl)ccc2Cl)cs1,6.3,0.1,3.9,-0.7
CCOC(=O)C(C)Oc1cc(OC(C)C(=O)OCC)c2c3c(c(=O)oc2c1)CCCC3 (stereo not drawn),16.3,0.1,5.7,-1.2
CCN(CCN(C)C)c1ncnc2c1cnn2-c1ccc(Cl)cc1,50.0*,-0.2,5.0,-1.4
Oc1ccc(Cl)cc1CNc1nc2ccccc2[nH]1,-15.5,0.0,-3.8,2.3
N#C/C(=C(/O)c1ccc2c(c1)S(=O)(=O)c1ccccc1C2=O)c1nnc2n1CCCCC2,-4.9,0.2,3.2,1.1
CCOC(=O)c1sc(N)c(C#N)c1CSc1nnc(-c2ccco2)o1,-12.1,0.0,6.4,0.5
Cc1ccc(S(=O)(=O)N(C)CC(=O)Nc2ncc(C(F)(F)F)cc2Cl)cc1,6.7,-0.2,8.2,2.2
Cc1cccc(CNc2ncnc3sc(C(=O)N4CCCCC4)c(C)c23)n1,-15.2,-0.1,-8.9,0.6
O=C(/C=C/c1ccc(Cl)cc1)Nc1nnc(C(F)(F)F)s1,-6.3,-0.1,-2.7,0.7
SMILES,TEAD-YAP block,FBW7 act,MITF inh,GPR151 activ
O=C(CCl)Nc1ccc(Cl)c([N+](=O)[O-])c1,73.9*,0.0,-6.1,-0.2
CN(C)CCN1CCN(c2nc(-c3ccccc3CO)cnc2N)CC1,-8.8,-0.1,-2.2,-0.7
Cc1cccc(-n2c(O)c(C=Nc3ccccc3I)c(=O)[nH]c2=O)c1,15.1,0.8,4.9,-1.0
O=C1[C@@H]2C[C@H](NCc3sc4ccccc4c3Cl)CN2C(=O)[C@@H]2CCCN12,38.6*,0.0,2.4,-1.9
O=C1COc2cc(S(=O)(=O)N3CCC(Cc4ccccc4)CC3)ccc2N1,2.8,0.7,10.1,0.5
O=S(=O)(Nc1ccc2c(c1)OCO2)c1ccc(Oc2ccc(Br)cc2)cc1,-21.7,0.1,7.0,2.1
Cc1cccc(NCC(O)Cn2c(C)c(C)c3ccccc32)c1C (stereo not drawn),2.3,-0.1,51.4*,-0.7
CCOCCC(=O)Nc1ccc(S(=O)(=O)Nc2nccc(C)n2)cc1,-0.1,0.2,12.1,-0.7
Cn1cccc1C(=O)NC(=O)COC(=O)c1cc(-c2ccco2)nc2ccccc12,-3.8,-0.3,77.2*,3.0
NC(=O)c1ccccc1Nc1ncnc2c1nc1n2CCCCC1,47.7*,-0.2,-11.3,1.0
CC(=O)NC(c1ccccc1Cl)c1cc([N+](=O)[O-])c2cccnc2c1O (stereo not drawn),4.5,-0.8,89.8*,-0.7
N#CC(C#N)=NNc1ccc(O)c(C(=O)O)c1,2.9,-0.1,79.1*,0.5
